We go through five compounds from PubChem BioAssay.

Activity calls are given as the source filed them.

Experiment [1] relates to Plasmodium falciparum Sir2 (PF13_0152, Sir2A). The experiment in a line: Plasmodium falciparum Sir2A binding compounds – biochemical, small-molecule microarray, 635 nm fluorescence, primary screen (AID 1098).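 Also: score merges spot fluorescence intensity with its signal-to-noise ratio.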 To be noted: fluorescence 635 nm, higher = more signal.
Experiment [2] in a line: probe aDKK1 binding to arrayed compounds – biochemical, biotinylated probe, 635/667 nm fluorescence, primary screen (AID 1099).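 Also: score merges 667nm spot fluorescence with signal to noise across triplicate slides.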 To be noted: small-molecule microarray, higher = more signal.
Experiment [3] can be described thus: probe aCHRDL2 binding to arrayed compounds – biochemical, biotinylated probe, 635/667 nm fluorescence, primary screen (AID 1100). To be noted: small-molecule microarray, higher = more signal.
Experiment [4] can be described thus: change in splice reporter luminescence, either direction, cell-based, HEK293, spliceosome inhibition project, primary screen (AID 1101).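 Also: HEK293 cells carrying a splicing-competent luciferase reporter gene; test concentration not given here.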 The note with it: HEK293 splicing luciferase reporter, 24 h, higher = more signal, called active from +8 up or from −8 down. (In general: A reporter such as luciferase makes a cellular process visible.)
The target of experiment [5] is Fibroblast growth factor 10 (Homo sapiens) (UniProt O15520). The experiment in a line: compounds binding fibroblast growth factor 10 – biochemical, small-molecule microarray, 635 nm fluorescence, primary screen (AID 1102). To be noted: FGF10 binding, fluorescence 635 nm, higher = more signal.
Fibroblast growth factor 10 (Homo sapiens), sequence (O15520 whole entry, looked up): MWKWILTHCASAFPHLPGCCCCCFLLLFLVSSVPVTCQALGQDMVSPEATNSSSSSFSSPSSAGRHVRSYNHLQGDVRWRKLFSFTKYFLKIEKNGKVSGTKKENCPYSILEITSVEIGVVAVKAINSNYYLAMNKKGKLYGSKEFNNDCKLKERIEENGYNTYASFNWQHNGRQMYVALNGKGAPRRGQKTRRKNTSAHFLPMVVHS
Experiment [6] relates to glycogen synthase kinase-3 (GSK3A per assay name; protocol says GSK3B). Briefly: compounds binding glycogen synthase kinase-3 – biochemical, small-molecule microarray, 635 nm fluorescence, GSK3A, primary screen (AID 1103). Also: the record names both GSK3A and GSK3B. To be noted: fluorescence 635 nm, higher = more signal.
For experiment [7], the target named is Epidermal growth factor receptor (Homo sapiens) (UniProt P00533). The experiment in a line: compounds binding epidermal growth factor receptor – biochemical, small-molecule microarray, 635 nm fluorescence, primary screen (AID 1104).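 Also: score merges 667 nm emission intensity with spot signal to noise over triplicate slides.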 The note with it: EGFR binding, higher = more signal.
Epidermal growth factor receptor (Homo sapiens), sequence (P00533 whole entry, looked up): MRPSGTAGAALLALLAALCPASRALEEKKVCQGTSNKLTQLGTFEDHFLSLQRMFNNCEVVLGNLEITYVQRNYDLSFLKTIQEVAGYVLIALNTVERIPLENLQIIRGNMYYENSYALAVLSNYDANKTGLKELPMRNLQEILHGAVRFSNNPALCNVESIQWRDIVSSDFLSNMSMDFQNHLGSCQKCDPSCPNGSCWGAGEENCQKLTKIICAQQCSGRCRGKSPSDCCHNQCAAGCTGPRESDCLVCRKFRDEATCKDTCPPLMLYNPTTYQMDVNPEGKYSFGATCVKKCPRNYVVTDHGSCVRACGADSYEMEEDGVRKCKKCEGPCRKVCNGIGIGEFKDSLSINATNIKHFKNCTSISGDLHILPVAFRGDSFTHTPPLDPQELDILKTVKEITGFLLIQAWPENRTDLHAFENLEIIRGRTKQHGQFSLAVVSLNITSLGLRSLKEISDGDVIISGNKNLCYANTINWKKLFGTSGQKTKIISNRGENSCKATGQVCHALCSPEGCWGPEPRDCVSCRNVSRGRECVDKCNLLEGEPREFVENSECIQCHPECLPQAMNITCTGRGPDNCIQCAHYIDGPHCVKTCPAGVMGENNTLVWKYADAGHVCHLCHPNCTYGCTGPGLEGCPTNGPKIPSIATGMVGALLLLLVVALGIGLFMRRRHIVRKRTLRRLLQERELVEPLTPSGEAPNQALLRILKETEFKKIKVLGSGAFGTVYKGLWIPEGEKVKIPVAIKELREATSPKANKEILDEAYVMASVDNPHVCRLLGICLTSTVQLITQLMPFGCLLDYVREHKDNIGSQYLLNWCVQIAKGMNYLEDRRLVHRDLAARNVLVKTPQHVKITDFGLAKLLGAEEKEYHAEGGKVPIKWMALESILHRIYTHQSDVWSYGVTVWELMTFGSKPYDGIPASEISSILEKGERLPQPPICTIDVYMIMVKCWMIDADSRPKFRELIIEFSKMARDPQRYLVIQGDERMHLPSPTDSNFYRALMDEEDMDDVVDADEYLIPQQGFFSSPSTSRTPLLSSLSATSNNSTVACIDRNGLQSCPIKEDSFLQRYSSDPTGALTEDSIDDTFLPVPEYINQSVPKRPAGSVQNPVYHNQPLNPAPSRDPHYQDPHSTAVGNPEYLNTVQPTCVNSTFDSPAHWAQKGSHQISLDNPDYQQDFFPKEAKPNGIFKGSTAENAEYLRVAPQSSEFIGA
In experiment [8] the target is Follistatin-related protein 3 (Homo sapiens) (UniProt O95633). The experiment in a line: compounds binding follistatin-related protein 3 – biochemical, small-molecule microarray, 635 nm fluorescence, primary screen (AID 1105).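 Also: score merges emission near 667 nm and signal to noise per printed spot across three slides.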 To be noted: FSTL3 binding, higher = more signal.
Follistatin-related protein 3 (Homo sapiens), sequence (O95633 whole entry, looked up): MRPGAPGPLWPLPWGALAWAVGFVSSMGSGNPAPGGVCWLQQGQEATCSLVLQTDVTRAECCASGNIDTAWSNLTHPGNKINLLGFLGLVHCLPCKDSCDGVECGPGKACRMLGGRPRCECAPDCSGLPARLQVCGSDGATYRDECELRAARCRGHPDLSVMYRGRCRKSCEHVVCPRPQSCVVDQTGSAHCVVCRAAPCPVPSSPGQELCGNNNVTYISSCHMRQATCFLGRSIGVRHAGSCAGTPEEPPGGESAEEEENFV
In experiment [9] the target is Dickkopf-related protein 1 (Homo sapiens) (UniProt O94907). Briefly: small molecules binding DKK1 protein – biochemical, small-molecule microarray, 635 nm fluorescence scan, primary screen (AID 1106).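 Also: score merges emission near 667 nm with signal to noise over three replicate slides.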 To be noted: higher = more signal.
Dickkopf-related protein 1 (Homo sapiens), sequence (O94907 whole entry, looked up): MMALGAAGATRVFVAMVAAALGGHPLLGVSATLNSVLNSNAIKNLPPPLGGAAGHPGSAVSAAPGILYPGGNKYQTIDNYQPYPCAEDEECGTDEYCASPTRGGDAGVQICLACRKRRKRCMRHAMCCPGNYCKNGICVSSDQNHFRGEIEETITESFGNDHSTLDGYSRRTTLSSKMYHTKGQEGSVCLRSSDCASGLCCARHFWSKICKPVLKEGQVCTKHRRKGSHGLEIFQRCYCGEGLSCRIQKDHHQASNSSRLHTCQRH
Experiment [10] has as its system Inhibin beta A chain (activin A). The experiment in a line: small molecules binding activin A – biochemical, small-molecule microarray, 635 nm fluorescence scan, primary screen (AID 1107).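 Also: mouse activin A protein probed at 4.33 µg/mL on printed slides; score merges bound-protein fluorescence near 667 nm with spot signal-to-noise.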 To be noted: INHBA, higher = more signal.
Experiment [11] relates to Human papillomavirus type 1a protein E7 (residues 44-93). The experiment in a line: small molecules binding HPV E7 44-93 – biochemical, small-molecule microarray, residues 44-93, 635 nm fluorescence, primary screen (AID 1108).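 Also: E7 fragment applied at 1 µg/mL in TBST for 1 h at 4 C; score combines spot fluorescence with its signal to noise ratio.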 The note with it: fluorescence 635 nm, higher = more signal.
Experiment [12] can be described thus: hepatitis C replication reporter changes, two-sided – Huh7 cells, luciferase reporter, HCV replication inhibitor project, primary screen (AID 1109).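 Also: huh7 hepatoma cells harbouring a luciferase neomycin HCV replicon reporter; luciferase luminescence as measure of HCV replicon replication; test concentration not given here.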 The note with it: Huh7 HCV replicon luciferase reporter, 48 h; higher = more signal.
Experiment [13] has as its target Left-right determination factor 2 (Homo sapiens) (UniProt O00292). The experiment in a line: small molecules binding LEFTY2 protein – biochemical, small-molecule microarray, 635 nm fluorescence scan, primary screen (AID 1110). The note with it: higher = more signal.
Experiment [14] has as its target Calmodulin-1 (Homo sapiens) (UniProt P0DP23). The experiment in a line: small molecules binding calmodulin-1 with EGTA – biochemical, small-molecule microarray, Cy5-labelled CALM1, profiling panel (AID 1111).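 Also: labelled calmodulin applied in Tris saline Tween buffer holding calcium plus EGTA and DTT.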 To be noted: Cy5-CALM1 binding fluorescence, higher = more signal.
The target is the same in experiment [15]. The experiment in a line: small molecules binding Ca-loaded calmodulin-1 – biochemical, small-molecule microarray, Cy5-labelled CALM1, plus calcium, artefact control for SMM control-protein annotation, profiling panel (AID 1112).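 Also: score merges spot fluorescence with signal to noise from triplicate slides.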 The note with it: Cy5-CALM1 binding fluorescence, higher = more signal.
Experiment [16] is described as follows: probe aWnt5a binding to arrayed compounds – biochemical, biotinylated probe, 635/667 nm fluorescence, primary screen (AID 1113).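 Also: score merges 667 nm fluorescence intensity with signal-to-noise per printed feature.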 To be noted: small-molecule microarray, higher = more signal.
Experiment [17] can be described thus: probe aShh binding to arrayed compounds – biochemical, biotinylated probe, 635/667 nm fluorescence, primary screen (AID 1114).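 Also: probe is biotin-labelled aShh protein from a stem cell growth factor screen; measures binding of labelled protein to compounds printed on the slide; score merges feature fluorescence at 667 nm with signal-to-noise.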 To be noted: small-molecule microarray, higher = more signal.
Experiment [18] can be described thus: probe aNog binding to arrayed compounds – biochemical, biotinylated probe, 635/667 nm fluorescence, primary screen (AID 1115).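 Also: probe is biotinylated aNog protein used at 0.15 µg/mL for 1 h at 4 C; z-score combines 667 nm fluorescence of each spot with its signal to noise.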 The note with it: small-molecule microarray, higher = more signal.
For experiment [19], the target named is Torsin-1A-interacting protein 1 (Homo sapiens) (UniProt Q5JTV8). Briefly: compound microarray binding of lysate hLAP1 – cell lysate, small-molecule microarray, COS7 lysate, 635/667 nm fluorescence, primary screen (AID 1116). To be noted: 635 nm fluorescence, higher = more signal.
Torsin-1A-interacting protein 1 (Homo sapiens), sequence (Q5JTV8 whole entry, looked up): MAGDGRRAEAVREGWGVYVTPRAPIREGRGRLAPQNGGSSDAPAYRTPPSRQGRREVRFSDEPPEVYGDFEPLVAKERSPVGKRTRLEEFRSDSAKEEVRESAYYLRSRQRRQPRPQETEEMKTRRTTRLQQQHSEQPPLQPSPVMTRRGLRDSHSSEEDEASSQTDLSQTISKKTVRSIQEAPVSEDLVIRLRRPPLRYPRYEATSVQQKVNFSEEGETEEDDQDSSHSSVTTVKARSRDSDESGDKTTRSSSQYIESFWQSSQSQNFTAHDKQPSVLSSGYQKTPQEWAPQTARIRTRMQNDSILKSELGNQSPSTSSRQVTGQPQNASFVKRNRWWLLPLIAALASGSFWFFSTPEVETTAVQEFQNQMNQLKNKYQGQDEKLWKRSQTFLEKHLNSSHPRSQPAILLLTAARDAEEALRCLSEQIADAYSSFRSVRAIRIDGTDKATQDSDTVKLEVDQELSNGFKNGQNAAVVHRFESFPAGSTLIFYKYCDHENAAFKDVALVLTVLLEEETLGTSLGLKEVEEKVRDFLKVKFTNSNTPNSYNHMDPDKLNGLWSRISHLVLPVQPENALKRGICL
The target in experiment [20] is Alpha-bungarotoxin (Bungarus multicinctus) (UniProt P60615). Briefly: compounds binding labelled alpha-BTX control protein – biochemical, small-molecule microarray, Alexa647 label, 635/667 nm fluorescence, artefact control for SMM control protein annotation, profiling panel (AID 1117). To be noted: alpha-BTX-A647 binding fluorescence, higher = more signal.
Alpha-bungarotoxin (Bungarus multicinctus), sequence (P60615 whole entry, looked up): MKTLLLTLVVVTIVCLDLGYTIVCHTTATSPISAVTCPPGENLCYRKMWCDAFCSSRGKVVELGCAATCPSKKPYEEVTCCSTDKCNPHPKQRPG

Left-right determination factor 2 (Homo sapiens), sequence (O00292 whole entry, looked up): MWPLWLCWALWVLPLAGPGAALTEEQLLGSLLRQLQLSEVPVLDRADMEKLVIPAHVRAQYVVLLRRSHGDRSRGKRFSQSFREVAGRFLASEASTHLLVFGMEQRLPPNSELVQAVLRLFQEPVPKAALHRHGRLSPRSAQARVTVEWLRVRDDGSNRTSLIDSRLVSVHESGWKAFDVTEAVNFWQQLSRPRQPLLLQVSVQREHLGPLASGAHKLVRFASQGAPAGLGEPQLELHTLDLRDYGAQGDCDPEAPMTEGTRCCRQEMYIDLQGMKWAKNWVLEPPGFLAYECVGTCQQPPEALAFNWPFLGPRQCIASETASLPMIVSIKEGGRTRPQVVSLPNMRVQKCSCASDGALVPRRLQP

For `O=c1n(-c2ccccc2)c(=O)n2n1CC(COc1ccccc1)=C([C@H](O)CCc1ccccc1)[C@@H]2CO`, the composite z-score in [1] was -0.0946; in experiment [2] it was -0.342; in [3], -0.313; in experiment [5], 0.692; in [6], -0.0688; in experiment [7], 0.0867. Further, the composite z-score in [8] is 0.0711; in experiment [9] it was 0.291; in experiment [10], 1.03; in experiment [11], 0.676; in experiment [13], 0.892; in experiment [14], -0.833. Further, the composite z-score in experiment [15] is -0.556; in experiment [16], -0.0269; in experiment [17] it was -0.338; in experiment [18], -0.588; in [19], 0.0355; in [20], 0.5. In addition, the figures for the z-score in [4] and in [12] were -1.54 (inactive) and -2.17, respectively.
In the case of `COCCOC(=O)N1C(=O)[C@@]2(c3cc(C#CC4=CCCCC4)ccc31)[C@H](c1ccccc1OCCO)N1[C@H](c3ccccc3)[C@H](c3ccccc3)OC(=O)[C@H]1[C@@H]2C(=O)N1CCCCCCC1`, the composite z-score in experiment [1] is 1.17; in experiment [2] it was 1.18; in experiment [3], -0.624; in [5], 1.04; in experiment [6] it was 1.26; in experiment [7] it was 0.173. Moreover, the composite z-score was 0.974 in experiment [8]; 0.818 in experiment [9]; 0.451 in [10]; 1.38 in [11]; 0.225 in [13]; -0.529 in experiment [14]. The composite z-score is 0.258 in experiment [15]; -0.0327 in experiment [16]; -0.493 in experiment [17]; -0.345 in [18]; 1.08 in experiment [19]; 0.973 in [20]. Besides, the z-score in experiment [4] was -0.262 (inactive); in experiment [12] it was -2.94.
With `CCCCCCc1nc(-c2cc(C)c(OC)c(C)c2)c(C)c2c1[Si](C(C)C)(C(C)C)OC2`, the composite z-score in experiment [1] is -0.17; in experiment [2], 0.101; in experiment [3], -0.178; in experiment [5], -0.722; in [6], -0.644; in [7] it was 0.202. Also, the composite z-score is -0.0761 in experiment [8]; 0.0434 in experiment [9]; 0.737 in [10]; -0.226 in [11]; -0.0571 in experiment [13]; -0.357 in experiment [14]. Moreover, the composite z-score in experiment [15] was 0.34; in [16] it was -0.0445; in experiment [17] it was 0.184; in experiment [18] it was 0.116; in [19], -0.116; in experiment [20], -0.0116. The z-score in experiment [4] is -1.9 (inactive); in [12] it was 0.791.
Consider `CC(=O)c1ccc(C(O)C2C=CC3C(=O)N(c4ccccc4)C(=O)C3N2Nc2ccc(C#N)cc2)cc1` (stereo not given), for which the composite z-score is 0.45 in experiment [1]; 0.204 in experiment [2]; 0.764 in [3]; -0.0433 in experiment [5]; 0.582 in experiment [6]; 0.262 in experiment [7]. Further, the composite z-score was 0.133 in [8]; -0.594 in experiment [9]; 0.443 in experiment [10]; 0.909 in experiment [11]; 0.0172 in experiment [13]; 1.11 in [14]. For the same compound, the composite z-score is 0.586 in experiment [15]; -0.172 in experiment [16]; 0.149 in experiment [17]; -0.409 in experiment [18]; 0.142 in experiment [19]; 1.33 in experiment [20]. The z-score is 0.744 (inactive) in experiment [4] and -0.0483 in [12].
Consider `CC(C)[Si](C#CCCCC#N)(O[C@H](c1ccccc1)c1cn([C@H](CO)Cc2ccccc2)nn1)C(C)C`, for which the composite z-score in experiment [1] was 0.726; in experiment [2] it was -0.151; in experiment [3], 0.138; in experiment [5], 0.61; in experiment [6], 0.709; in [7], 0.52. Moreover, the composite z-score in [8] was determined as 1.36; in [9], 0.598; in [10], 0.0469; in [11], 0.385; in [13], 0.36; in experiment [14], 1.11. For the same compound, the composite z-score in experiment [15] was 0.295; in experiment [16], -0.0459; in [17], -0.0793; in experiment [18], 0.0392; in [19], 0.222; in [20] it was 0.559. Also, the z-score in experiment [4] was -0.401 (inactive); in experiment [12], -1.33.
